Where “and” joins values, the source holds several entries; their conditions need not be identical. Equal entries are not always repeated. The whole screen tested about 5,500 compounds, of which about 2,000 (36%) were called active. Another 18% or so got no clear call; they are omitted. Cut-off read from the data, not from the text of the source: active = normalized growth mostly below about 0.91 (no sharp cut-off); inconclusive = no clear call, values can overlap the other calls; inactive = mostly above about 0.92. Some of the results follow.
Assay: chemical genetic growth profiling, strain panel (AID 1159580);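 note: tested at 20 µM; growth read once vehicle control cultures reached saturation at 30 °C; 1 = growth at the plate median or of vehicle wells; lower values mean less growth of the strain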
Details: S. cerevisiae deletion strains, growth OD

Measured: normalized growth

NC1(C(=O)O)CC1
inactive: locus YAL013W, strain DEP1, hits give low values 1 | locus YAL021C, strain ccr4, hits give low values 1.04 | locus YAL026C, strain drs2, hits give low values 1.04 | locus YAL030W, strain snc1, hits give low values 1.02 | locus YAL040C, strain CLN3, hits give low values 0.98 | locus YBL061C, strain skt5, hits give low values 1.04 | locus YBR009C, strain hhf1, hits give low values 1.02 | locus YBR021W, strain FUR4, hits give low values 1.01 | locus YBR023C, strain chs3, hits give low values 1.03 | locus YBR171W, strain sec66, hits give low values 1.04 | locus YBR229C, strain ROT2, hits give low values 1.01 | locus YBR231C, strain swc5, hits give low values 1.02 | locus YBR279W, strain paf1, hits give low values 1.02 | locus YCL011C, strain gbp2, hits give low values 1.02 | locus YCL016C, strain dcc1, hits give low values 1.04 | locus YCL029C, strain bik1, hits give low values 1.02 | locus YCL061C, strain MRC1, hits give low values 1.02 | locus YCL069W, strain vba3, hits give low values 1.02 | locus YCR088W, strain abp1, hits give low values 1.02 | locus YDL005C, strain med2, hits give low values 1.03 | locus YDL035C, strain GPR1, hits give low values 1.03 | locus YDL040C, strain nat1, hits give low values 1.02 | locus YDL074C, strain BRE1, hits give low values 1.01 | locus YDL101C, strain DUN1, hits give low values 1.01 | locus YDL134C, strain PPH21, hits give low values 1.01 | locus YDL185W, strain tfp1, hits give low values 1.03 | locus YDL192W, strain arf1, hits give low values 1.02 | locus YDR001C, strain nth1, hits give low values 1.02 | locus YDR069C, strain doa4, hits give low values 1.04 | locus YDR101C, strain arx1, hits give low values 1 | locus YDR137W, strain rgp1, hits give low values 1.06 | locus YDR150W, strain NUM1, hits give low values 1.01 | locus YDR159W, strain sac3, hits give low values 1.02 | locus YDR162C, strain NBP2, hits give low values 1.03 | locus YDR195W, strain ref2 1.02 | locus YDR297W, strain sur2, hits give low values 1.03 | locus YDR318W, strain mcm21, hits give low values 1.03 | locus YDR334W, strain swr1, hits give low values 1.03 | locus YDR335W, strain msn5, hits give low values 1.04 | locus YDR363W, strain ESC2, hits give low values 0.986 | locus YDR388W, hits give low values 1.01 | locus YDR392W, strain spt3, hits give low values 1.05 | locus YDR502C, strain sam2, hits give low values 1.02 | locus YEL003W, strain gim4, hits give low values 1.02 | locus YEL037C, strain rad23, hits give low values 1.02 | locus YEL061C, strain CIN8 (second series), hits give low values 1.03 | locus YEL061C, strain CIN8, hits give low values 1 | locus YER002W, strain NOP16, hits give low values 0.981 | locus YER015W, strain faa2, hits give low values 1.03 | locus YER016W, strain bim1, hits give low values 1.04 | locus YER110C, hits give low values 1.03 | locus YER111C, strain swi4, hits give low values 1.01 | locus YER155C, strain BEM2 (second series), hits give low values 1.02 | locus YER155C, strain BEM2, hits give low values 0.998 | locus YER167W, strain BCK2, hits give low values 1.05 | locus YFR010W, strain ubp6, hits give low values 1.01 | locus YGL078C, strain dbp3, hits give low values 1.02 | locus YGL086W, strain mad1, hits give low values 1.03 | locus YGL167C, strain pmr1, hits give low values 1.04 | locus YGL173C, strain kem1, hits give low values 1.03 | locus YGL227W, strain vid30, hits give low values 1.02 | locus YGL240W, strain doc1, hits give low values 1.01 | locus YGL248W, strain PDE1, hits give low values 1.01 | locus YGL253W, strain hxk2, hits give low values 1.04 | locus YGR078C, strain PAC10, hits give low values 1.02 and 0.978 | locus YGR135W, strain pre9, hits give low values 1.03 | locus YGR229C, strain SMI1, hits give low values 1.01 | locus YGR252W, strain gcn5, hits give low values 1.04 | locus YHR013C, strain ard1, hits give low values 1.06 | locus YHR027C, strain rpn1, hits give low values 1.04 | locus YHR030C, strain SLT2, hits give low values 1 and 1.03 | locus YHR079C, strain IRE1 (second series), hits give low values 1.01 | locus YHR079C, strain IRE1, hits give low values 1.03 | locus YHR094C, strain hxt1, hits give low values 1.01 | locus YHR129C, strain ARP1, hits give low values 1 | locus YHR142W, strain chs7, hits give low values 1.05 | locus YHR200W, strain rpn10, hits give low values 1.03 | locus YIL066C, strain RNR3, hits give low values 1.02 | locus YIL073C, strain SPO22, hits give low values 1.11 | locus YIL125W, strain kgd1, hits give low values 1 | locus YIR030C, strain dcg1, hits give low values 1.01 | locus YJL092W, strain hpr5, hits give low values 1.02 | locus YJL095W, strain BCK1 (second series), hits give low values 1.02 | locus YJL095W, strain BCK1, hits give low values 1.02 and 1.04 | locus YJL115W, strain asf1, hits give low values 1.03 | locus YJL129C, strain trk1, hits give low values 1.05 | locus YJL134W, strain LCB3, hits give low values 1 | locus YJL154C, strain vps35, hits give low values 1.01 | locus YJL164C, strain tpk1, hits give low values 1.02 | locus YJL166W, strain qcr8, hits give low values 1.01 | locus YJL168C, strain set2, hits give low values 1.02 | locus YJL187C, strain SWE1 (second series), hits give low values 1.01 | locus YJL187C, strain SWE1, hits give low values 1.01 | locus YJR043C, strain POL32, hits give low values 1.01 | locus YJR066W, strain TOR1, hits give low values 0.98

Source: PubChem BioAssay AID1159580 (chemical genetic matrix, 2015)
